Reference: PubChem BioAssay (NCATS)
Results filed as inconclusive are left out. Unmarked numbers belong to inactive results. Activity calls are given as the source filed them. Calls follow the shape of the dose curve; as a rule, active = well fitted curve in the direction sought with a large enough effect; inconclusive = small, poorly fitted or top-dose-only effect, or another doubt; inactive = no such curve, though single readings can be large; an effect the other way counts as inactive or inconclusive.

Assay: P-glycoprotein substrates identified in KB-3-1 adenocarcinoma cell line, qHTS therapeutic library screen (AID 1346986); also: nearly all actives have a fitted effect of over 60% in size;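 also: potency is for cytotoxicity meaning loss of cell viability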
Settings: KB-3-1 parental cells viability, CellTiter-Glo, 72 h; series mostly up to 44.5 µM; activity change, negative = cytotoxicity: at the top concentration
Procedure, shortened: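 KB-3-1 parental and colchicine-selected P-gp-overexpressing KB-8-5-11 cells (colchicine omitted during assay), 500 cells/well, dosed in dose-response for 72 h at 37 °C; CellTiter-Glo luminescence. Cytotoxic: curve class -1.1 to -2.4, max response >50%, AC50 < 10 uM.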
Potency is read from the fitted curve at half-maximal effect.

Q: Which “outcome” value does the source give for CC(NC(=O)CC(=O)O)c1nc2ccccc2c(=O)[nH]1 (stereo not drawn) here?
A: inactive

Q: Which “outcome” value does the source give for C/C(=C\CCC(C)(O)c1ccc(C)cc1)C(=O)O (stereo not drawn) here?
A: inactive

Q: Which “outcome” value does the source give for CC(/C=C/C1(O)C(C)(C)CC(O)CC1(C)O)OC1OC(CO)C(O)C(O)C1O (stereo not drawn) here?
A: inactive [at 17.4 µM]

Q: With Cc1nc2c(-c3cnc(N)nc3)nc(N3CCOCC3)nc2n1C(C)C as the molecule, how does the Potency read?
A: 259 nM (active)

Q: With CC(C#N)C(C)O[C@@H]1O[C@H](CO)[C@@H](O)[C@H](O)[C@H]1O (stereo partly drawn) as the molecule, how does the “outcome” value read?
A: inactive

Q: Which “outcome” value does the source give for C=C1[C@H]2CC[C@]3(O)[C@@](CC[C@@H]4[C@](C)(C(=O)O)CCC[C@]43C)(C2)[C@H]1OC(=O)/C(C)=C\C here?
A: inactive [at 17.4 µM]

Q: Which “outcome” value does the source give for O=C(/C=C/c1ccc(O)cc1)O[C@H]1[C@@H]2C=CO[C@@H](O[C@@H]3O[C@H](CO)[C@@H](O)[C@H](O)[C@H]3O)[C@@H]2[C@@]2(CO)O[C@@H]12 here?
A: inactive [at 17.4 µM]

Q: With COc1cccc(-n2nc(C(=O)O)cc2-c2ccc(C3CCCCC3)c(Cl)c2)c1 as the molecule, how does the “outcome” value read?
A: inactive

Assay: P-glycoprotein substrates identified in KB-8-5-11 adenocarcinoma cell line, qHTS therapeutic library screen (AID 1346987); also: nearly all actives have a fitted effect of over 65% in size; as to activity change, negative = cytotoxicity: % is scaled to controls: 0 for no effect and ±100 for the full control effect
Settings: KB-8-5-11 (P-gp overexpressing) viability, CellTiter-Glo, 72 h; series mostly up to 44.5 µM; activity change, negative = cytotoxicity: at the top concentration
Procedure, shortened: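 Steps: plate 500 KB-8-5-11 cells/well in DMEM + 10% FCS (colchicine removed); pin compounds in dose-response; incubate 72 h, 37 degree C, 5% CO2; add CellTiter-Glo, 5 min; read luminescence.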

Q: For COc1cc2c(cc1OC)CN(C(=O)[C@@H](NCc1ccncc1)C(C)(C)C)CC2, which “activity change, negative = cytotoxicity” value is on record?
A: 0.391%

Q: For NC(=O)[C@H]1CCCCc2c1[nH]c1ccc(Cl)cc21, which “activity change, negative = cytotoxicity” value is on record?
A: 8.12% [at 17.3 µM]

Q: With C=CC(C)(O)CO[C@@H]1O[C@H](CO)[C@@H](O)[C@H](O)[C@H]1O (stereo partly drawn) as the molecule, how does the “activity change, negative = cytotoxicity” value read?
A: 6.43%

Q: Which “outcome” value does the source give for CC(NC(=O)CC(=O)O)c1nc2ccccc2c(=O)[nH]1 (stereo not drawn) here?
A: inactive

Q: For C/C(=C\CCC(C)(O)c1ccc(C)cc1)C(=O)O (stereo not drawn), which “outcome” value is on record?
A: inactive

Q: Which “activity change, negative = cytotoxicity” value does the source give for CC1(C)CC(=O)N(CCCCN2CCN(c3ncccn3)CC2)C(=O)C1 here?
A: -6.57%

Q: Which “outcome” value does the source give for CC(C)CC(=O)OC[C@H]1O[C@@](COC(=O)CC(C)C)(O[C@H]2O[C@H](CO)[C@@H](O)[C@H](O)[C@H]2O)[C@@H](OC(=O)CC(C)C)[C@@H]1OC(=O)CC(C)C here?
A: inactive [at 17.3 µM]

Q: For CC(/C=C/C1(O)C(C)(C)CC(O)CC1(C)O)OC1OC(CO)C(O)C(O)C1O (stereo not drawn), which “outcome” value is on record?
A: inactive [at 17.3 µM]

Q: With C=C[C@](C)(CC/C=C(\C)C(=O)O)O[C@@H]1OC[C@H](O)[C@H](O)[C@H]1O as the molecule, how does the “outcome” value read?
A: inactive

Q: With CC1=C(C)C(=O)OC(C(C)C2C(O)CC3C4C5OC5C5(O)CC(OC6OC(CO)C(O)C(O)C6O)CC(O)C5(C)C4CCC32C)C1 (stereo not drawn) as the molecule, how does the “outcome” value read?
A: inactive [at 17.3 µM]

Q: For Cc1nc2c(-c3cnc(N)nc3)nc(N3CCOCC3)nc2n1C(C)C, which Potency is on record?
A: 259 nM (active)

Q: For CC1OC(O[C@H]2[C@@H](O)C[C@@]3(C)C([C@H](O)C[C@]4(C)C3CC=C3C5CC(C)(C)CC[C@]5(C(=O)OC5OC(CO)C(O)C(O)C5OC5OCC(OC6OCC(OC7OCC(O)C(O)C7O)C(O)C6O)C(OC6OCC(O)(CO)C6O)C5O)CC[C@]34C)[C@]2(C)CO)C(O)C(O)C1O (stereo partly drawn), which activity change, negative = cytotoxicity is on record?
A: 1.18% [at 9.29 µM]

Q: For C[C@H](NCc1ccc(OCc2ccccc2F)cc1)C(N)=O, which “outcome” value is on record?
A: inactive

Q: With COc1c(C)c(C(=O)c2ccc(N)c(C(=O)O)c2)n2ccccc12 as the molecule, how does the Potency read?
A: inactive

Q: Which “activity change, negative = cytotoxicity” value does the source give for CC(=O)c1c(O)cc2cccc3c2c1CC(C)(O)O3 (stereo not drawn) here?
A: 3.9%

Q: With C=C1CC[C@@H]2[C@](C)(CC[C@H](O)[C@@]2(C)CCC=C(C)C)[C@@H]1Cc1c[nH]c2ccccc12 as the molecule, how does the “activity change, negative = cytotoxicity” value read?
A: -21% [at 17.3 µM]

Q: For CCOc1c2c(c(OCC)c3ccccc13)C(=O)N(c1ccc(CC(=O)NS(=O)(=O)c3ccccc3)cc1)C2, which “outcome” value is on record?
A: inactive

Q: With C=CCc1ccc(O[C@@H]2O[C@H](CO[C@@H]3O[C@H](CO)[C@@H](O)[C@H](O)[C@H]3O)[C@@H](O)[C@H](O)[C@H]2O)c(O)c1 as the molecule, how does the “activity change, negative = cytotoxicity” value read?
A: 3.43% [at 17.3 µM]

Q: For COc1ccc(C(=O)O[C@H]2CC(C)=CC[C@@]3(C)[C@@H](OC(C)=O)C[C@@](O)(C(C)C)[C@H]23)cc1, which “activity change, negative = cytotoxicity” value is on record?
A: -2.94% [at 17.3 µM]

Q: With COC1=CC(=O)O[C@@H](CCc2ccccc2)[C@@H]1O as the molecule, how does the “activity change, negative = cytotoxicity” value read?
A: 4.29%

Q: For CC(C#N)C(C)O[C@@H]1O[C@H](CO)[C@@H](O)[C@H](O)[C@H]1O (stereo partly drawn), which “outcome” value is on record?
A: inactive

Q: For CC1(C)CCCC2(C)C1C(O)C=C(CO)C2(O)C(=O)O (stereo not drawn), which “activity change, negative = cytotoxicity” value is on record?
A: 8.34%

Q: For CC1CCC2C(C)(C)C(O)CCC2(C)C12Cc1c(O)cc3c(c1O2)CN(C(CCC(N)=O)C(=O)O)C3=O (stereo not drawn), which “outcome” value is on record?
A: inactive [at 17.3 µM]

Q: With Cc1ccc(C(=O)Nc2ccc(Oc3cc4cnn(C)c4cc3-c3cn[nH]c3)c(F)c2)c(=O)n1-c1ccc(F)cc1 as the molecule, how does the Potency read?
A: 4610 nM (active)

Q: For Cn1c(=O)cc(N2CCCC(N)C2)n(Cc2ccccc2C#N)c1=O (stereo not drawn), which “outcome” value is on record?
A: inactive

Q: With C=C(C(=O)O)C1CCC(C)C2CCC(=O)OC2(C)C1 (stereo not drawn) as the molecule, how does the “activity change, negative = cytotoxicity” value read?
A: 0.192%

Q: Which “activity change, negative = cytotoxicity” value does the source give for CC1=C2C(=O)C=C(CO)[C@@H]2[C@H]2OC(=O)[C@H](C)[C@@H]2[C@@H](O)C1 here?
A: 6.88%

Q: Which “activity change, negative = cytotoxicity” value does the source give for CC(C)CNC(=O)/C=C/CCCCc1ccc2c(c1)OCO2 here?
A: 4.07%

Q: With C/C=C(\C)C(=O)O[C@H]1[C@@H](O[C@]2(COC(=O)CC(C)C)O[C@H](COC(=O)C(C)C)[C@@H](OC(C)=O)[C@@H]2O)O[C@H](COC(C)=O)[C@@H](O)[C@@H]1O as the molecule, how does the “outcome” value read?
A: inactive [at 17.3 µM]

Q: For CC1=CC(=O)OC(C)(CC(C)(O)C(=O)O)C1 (stereo not drawn), which “activity change, negative = cytotoxicity” value is on record?
A: 8.13%

Q: Which “outcome” value does the source give for Cn1ccnc1CCOC(c1cc2nccc(C(=O)O)c2[nH]1)c1ccccc1Cl (stereo not drawn) here?
A: inactive

Q: With C=C1[C@H]2CC[C@]3(O)[C@@](CC[C@@H]4[C@](C)(C(=O)O)CCC[C@]43C)(C2)[C@H]1OC(=O)/C(C)=C\C as the molecule, how does the “outcome” value read?
A: inactive [at 17.3 µM]

Q: Which Potency does the source give for Cc1cc(Nc2ncc(Cl)c(Nc3ccccc3S(=O)(=O)C(C)C)n2)c(OC(C)C)cc1C1CCNCC1 here?
A: 6510 nM (active)

Q: For O=C(/C=C/c1ccc(O)cc1)O[C@H]1[C@@H]2C=CO[C@@H](O[C@@H]3O[C@H](CO)[C@@H](O)[C@H](O)[C@H]3O)[C@@H]2[C@@]2(CO)O[C@@H]12, which “activity change, negative = cytotoxicity” value is on record?
A: 2.44% [at 17.3 µM]

Q: Which “outcome” value does the source give for CC1(C)CCC[C@@]2(C)[C@H]1[C@H](O)C=C1COC(=O)[C@@]12O here?
A: inactive

Q: Which “activity change, negative = cytotoxicity” value does the source give for COc1cc(/C=C/CO)ccc1O[C@@H]1O[C@H](CO)[C@@H](O)[C@H](O)[C@H]1O here?
A: 9.81%

Q: With COc1cccc(-n2nc(C(=O)O)cc2-c2ccc(C3CCCCC3)c(Cl)c2)c1 as the molecule, how does the “outcome” value read?
A: inactive

Q: For CC1CCC(=O)CC(O)C(O)CC(=O)O1 (stereo not drawn), which “activity change, negative = cytotoxicity” value is on record?
A: 7.38%

Q: With COc1cccc2c1CCC[C@H]2CN(C)CCc1ccc2ccoc2c1 as the molecule, how does the “activity change, negative = cytotoxicity” value read?
A: -21.8%

Q: Which “activity change, negative = cytotoxicity” value does the source give for Cc1cc(C)c(S(=O)(=O)N(Cc2ccc(-c3cccc(S(C)(=O)=O)c3)cc2)Cc2ccc(C(F)(F)F)o2)c(C)c1 here?
A: -11.5%
